The target of the assay is Glucose transporter (Leishmania mexicana) (UniProt O61059). Briefly: ST_JUDE_LEISH: Cytotoxicity at 2uM final concentration against transgenic Leishmania Mexicana promastigotes LmGT2 that are glucose transport deficient and complemented with the L. Mexicana glucose transporter 2. Activity is measured by DNA content using SYBR green in vitro. It is filed as functional.
With `CC(C)(CNCc1ccc(C(F)(F)F)cc1)c1nc(-c2ccnc(N)n2)c(-c2ccc(Cl)c(O)c2)[nH]1`, the inhibition (commonly the drop in the measured response relative to a control, in per cent) was 2.94%.

In the case of `Cc1[nH]c(C)c(-c2ccc(-c3ccc(OC(F)(F)F)cc3)nc2)c(=O)c1Cl`, the inhibition was found to be 0.22%. For `Cc1ccccc1Nc1nc(NCCc2ccccc2)nc2ccccc12`, the inhibition turned out to be 18.3%. Turning to `COc1ccc(C=NNc2ccnc3cc(F)c(C)cc23)c2ccccc12`, the inhibition was 4.95%. Consider `CCOC(=O)c1cn(CC)c2cc(N(C)CCc3ccc(OC)c(OC)c3)c(F)cc2c1=O`, for which the inhibition is 1.68%. The result for `COc1ccc(C)c(Nc2ccnc(Nc3cccc(-c4nc5ccccc5[nH]4)c3)n2)c1` reads 2.68%; that for `COc1ccc2c(N/N=C/c3ccccc3[N+](=O)[O-])cc(C)nc2c1`, 2.99%; that for `CC(C)CN1CCCN(Cc2cccc(NC(=O)c3cc4ccccc4s3)c2)CC1`, -5.16%. On to `Cc1nc2nc(N)nc(N)c2c(C)c1Cc1ccc(Cl)cc1`, for which the inhibition is 28.7%. In the case of `Cc1cc(N2CCN(C)CC2)nc2ccc(NC(=O)c3cccc(N(C)C)c3)cc12`, the inhibition turned out to be 10.2%.

Turning to `c1ccc(-n2cncn2)cc1`, the inhibition was determined as 4.67%. The result for `OC(CNCc1ccccc1Oc1ccccc1)c1cccc(C(F)(F)F)c1` (stereo unspecified) reads 0.07%; that for `O=S(=O)(NCCN1CCCC1)c1ccc(-c2ccc(CNCc3ccc(F)cc3)cc2)cc1`, 4.15%; that for `Cc1ccc(-c2nnc3c4ccccc4c(C)nn23)cc1S(=O)(=O)N1CCN(CCO)CC1`, -0.93%. Regarding `C=CCn1c(Sc2ccc(C#N)c([N+](=O)[O-])c2)nnc1-c1ccc(OC)cc1`, the inhibition is 3.25%. The result for `COc1ccc2c(=O)ccn(CCN3CCC(NCc4ccc5c(n4)NC(=O)CS5)CC3)c2c1` reads 3.24%.

Source of the values: ChEMBL document CHEMBL3433997, “St. Jude Leishmania screening dataset” (2016).
